{"source": "PubChem BioAssay AID1645882", "about": "(National Center for Advancing Translational Sciences (NCATS), 2021)", "note": "Where “and” joins values, the source holds several entries; their conditions need not be identical. Equal values may be shown once. Screen size: about 16,000 compounds; about 120 (0.75%) were called active. A call without a number means that no potency is given here. Roughly 4% stayed inconclusive and do not appear here. Calls come from the whole dose curve; as a rule, active = well fitted inhibition curve with a large enough effect; inconclusive = small, poorly fitted or top-dose-only effect; inactive = no such curve, though single readings can be large or run the other way. The sample as a whole holds a higher share of actives than the screen did. The source holds several records for some structures; these can differ, active in one and inactive in another. Potency is the fitted concentration of half-maximal effect.", "data": [{"molecular_target": "Rap guanine nucleotide exchange factor 3 (Homo sapiens) (UniProt O95398)", "sequence (O95398 whole entry, looked up)": "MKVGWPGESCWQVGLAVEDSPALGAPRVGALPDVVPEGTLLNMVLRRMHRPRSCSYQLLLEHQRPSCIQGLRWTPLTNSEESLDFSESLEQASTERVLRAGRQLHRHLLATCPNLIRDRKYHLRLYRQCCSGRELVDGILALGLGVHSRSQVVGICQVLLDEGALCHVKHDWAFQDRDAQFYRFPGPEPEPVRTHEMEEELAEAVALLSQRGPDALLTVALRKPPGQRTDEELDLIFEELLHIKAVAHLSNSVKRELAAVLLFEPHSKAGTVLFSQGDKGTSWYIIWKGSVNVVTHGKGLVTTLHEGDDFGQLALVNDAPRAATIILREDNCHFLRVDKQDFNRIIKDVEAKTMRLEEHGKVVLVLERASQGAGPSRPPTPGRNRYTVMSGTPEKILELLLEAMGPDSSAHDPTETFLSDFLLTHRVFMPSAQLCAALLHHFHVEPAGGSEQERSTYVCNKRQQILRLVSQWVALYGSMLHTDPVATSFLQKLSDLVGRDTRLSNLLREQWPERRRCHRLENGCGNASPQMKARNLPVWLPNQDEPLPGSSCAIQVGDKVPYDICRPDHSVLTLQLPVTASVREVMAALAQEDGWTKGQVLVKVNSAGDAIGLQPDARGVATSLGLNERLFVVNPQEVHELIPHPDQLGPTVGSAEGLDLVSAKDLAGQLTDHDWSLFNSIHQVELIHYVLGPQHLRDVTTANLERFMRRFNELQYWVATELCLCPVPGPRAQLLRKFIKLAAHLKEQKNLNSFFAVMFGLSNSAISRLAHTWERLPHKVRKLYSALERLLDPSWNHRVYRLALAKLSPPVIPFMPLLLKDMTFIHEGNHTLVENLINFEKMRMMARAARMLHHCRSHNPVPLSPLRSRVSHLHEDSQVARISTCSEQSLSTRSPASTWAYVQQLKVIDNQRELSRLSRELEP", "assay": "Validation qHTS for antagonist of cAMP-regulated guanine nucleotide exchange factor 3 (EPAC1); note: nearly all actives have a fitted effect of over 75% in size", "settings": "EPAC1 Rap1B-BODIPY-GDP exchange, fluorescence; series mostly up to 150 µM", "source_text": "Assay Provider (PI): Xiaodong Cheng Ph.D.\nThe University of Texas Medical Branch, […], TX\nIn multi-cellular eukaryotic organisms, the effects of cAMP are transduced by two ubiquitously-expressed intracellular cAMP receptors, the classic protein kinase A/cAMP-dependent protein kinase (PKA/cAPK) and the more recently discovered exchange protein directly activated by cAMP/cAMP-regulated guanine nucleotide exchange factor (EPAC/cAMP-GEF). Both PKA and EPAC are ubiquitously expressed in all tissues, and an increase in intracellular cAMP levels will lead to the activation of both PKA and EPAC. Therefore, careful dissections of the individual role and relative contribution of EPAC and PKA within the overall cAMP signaling in various model systems are critical for further elucidating the mechanism of cAMP signaling. To date no EPAC-specific antagonists and agonist, as well as isoform-specific agonists have been reported, and developing EPAC-specific pharmacological probes to determine the physiological functions that EPAC play in the overall cAMP-mediated signaling remains a major challenge within the research field. Furthermore, identified regulators of EPAC may lead to new mechanism-based therapeutic strategies specifically targeting the EPAC / cAMP-signaling components as EPAC has been implicated to play important roles in major human pathological conditions such as diabetes, heart disease, and cancer.\nThis qHTS will be used to screen the Molecular Libraries Small Molecule Repository (MLSMR) as a concentration-titration series using the NCGC unique quantitative screening (qHTS) platform to find activators for EPAC1. In addition, this assay will also be used as a counterscreen for the EPAC2 qHTS. This fluorescent based assay is developed and validated for EPAC1 that measures exchange using EPAC effector Rap1 complex with BODIPY-GDP, a GDP analog with a tethered fluorophores. Activators are identified by monitoring the change in fluorescence signal as the exchanged free BODIPY-GDP has a reduced fluorescence compared to Rap1-bound BODIPY-GDP. Increase in signal (activation) is the desired outcome for the EPAC1 agonist while no activity in this assay is desired for the EPAC2 agonist counterscreen.\n[1] de Rooij, J., Zwartkruis, F. J., Verheijen, M. H., Cool, R. H., Nijman, S. M., Wittinghofer, A., and Bos, J.L. (1998) Nature 396, 474-477.\nBriefly, three uL of reagents (100 nM EPAC1, 250 nM RAP1B-BODIPY-GDP, 50 uM GDP) were dispensed into a 1536-well Greiner black solid-bottom medium binding assay plate. Controls and test compounds (23 nL) were transferred to the plate via a Kalypsys pin tool equipped with a 1536-pin array. The plates were centrifuged at 1,000 rpm for 15 seconds followed by 5 minute incubation at room temperature. The assay plates were read at 5 minute intervals for 30 minutes in the ViewLux plate reader using 480nm excitation and 540nm emission filters. The results were normalized to the […] positive control ATA and DMSO.", "values": [{"smiles": "Cc1cccc(CNC(=O)c2cnn(-c3nccc(-c4ccccc4F)n3)c2C)n1", "Potency": "inactive"}, {"smiles": "Nc1cc(N)cc(N)c1", "Potency": "44.7 µM (active)"}, {"smiles": "COc1cc(OC)c(OC)cc1CN1CCC(n2cc(C(=O)N3CCCCC3)nn2)CC1", "Potency": "inactive"}, {"smiles": "COc1ccc2c(c1)[C@@]1(C)CCC[C@](C)(CO)C1CC2", "note": "(stereo not given in full)", "Potency": "inactive"}, {"smiles": "O=c1c(O)c(-c2ccc(O)cc2O)oc2cc(O)cc(O)c12", "Potency": "inactive"}, {"smiles": "O=C(Oc1cc(OC(=O)c2ccccc2)c2c(c1)OC(c1ccc(OC(=O)c3ccccc3)c(OC(=O)c3ccccc3)c1)[C@@H](OC(=O)c1ccccc1)C2)c1ccccc1", "note": "(stereo not given in full)", "Potency": "inactive"}, {"smiles": "O=C(O)c1c2ccccc2cc2ccccc12", "Potency": "inactive"}, {"smiles": "Cc1c(-c2ccccc2)oc2cc(O)ccc2c1=O", "Potency": "inactive"}, {"smiles": "O=c1cc(-c2ccc(O)c(O)c2)oc2cccc(O)c12", "Potency": "inactive"}, {"smiles": "COc1ccc(-c2nc3cnc(N(C)C)nc3n(C)c2=O)cc1", "Potency": "inactive"}, {"smiles": "NC(Cc1ccc(O)c(O)c1)C(=O)O", "note": "(stereo not given)", "Potency": "50.1 µM (active)"}, {"smiles": "COC(=O)[C@@H]1[C@@H]2C[C@H]3c4[nH]c5ccccc5c4CCN3C[C@@H]2CC[C@@H]1O", "Potency": "inactive"}, {"smiles": "CC(C)(Sc1ccc(CCN(CCCCC2CCCCC2)C(=O)NC2CCCCC2)cc1)C(=O)O", "Potency": "44.7 µM (active)"}, {"smiles": "N[C@H](C(=O)O)c1cc(O)cc(O)c1", "Potency": "inactive"}, {"smiles": "C[C@@H]1NC(=O)OC1c1ccco1", "note": "(stereo not given in full)", "Potency": "inactive"}, {"smiles": "Cc1coc2c1C(=O)C(=O)c1c-2ccc2c1CCCC2(C)C", "Potency": "inactive"}, {"smiles": "CC(C)=CCc1c2c(c(O)c3c(=O)c(O)c(-c4ccccc4)oc13)C=CC(C)(C)O2", "Potency": "inactive"}, {"smiles": "O=C(O)c1cc2ccccc2c(Cc2c(O)c(C(=O)O)cc3ccccc23)c1O", "Potency": "50.1 µM (active)"}, {"smiles": "COc1c(O)cc2c(=O)oc3c(OC)c(O)cc4c(=O)oc1c2c34", "Potency": "inactive"}, {"smiles": "CCN(CC)CCOc1ccccc1OC", "Potency": "inactive"}, {"smiles": "O=C(/C=C/c1ccc(O)c(O)c1)OC(Cc1ccc(O)c(O)c1)C(=O)O", "note": "(stereo not given)", "Potency": "inactive and 100 µM (active)"}, {"smiles": "COc1cccc(Nc2ncc3nc(-c4ccccc4)c(=O)n(Cc4cccs4)c3n2)c1", "Potency": "inactive"}, {"smiles": "COc1ccccc1CCNc1ncnc2sc(C(=O)N3CCCCC3)c(C)c12", "Potency": "inactive"}, {"smiles": "Oc1cc(O)c2c(c1)O[C@H](c1ccc(O)c(O)c1)[C@@H](O)C2", "Potency": "inactive"}, {"smiles": "CCCCCCCCCCCCC[N+](C)(C)Cc1ccccc1", "Potency": "inactive"}]}]}
